Inconclusive results are not listed. Calls of active or inactive are those of the source. Rule for the calls: active = hit-call score of the fitted dose curve at least 0.9, where 1 is the maximum; inconclusive = response in the unintended direction; inactive = score below 0.9.

The values below come from PubChem BioAssay (EPA / NIEHS).

For experiment [1], the target named is Estrogen receptor (Homo sapiens) (UniProt P03372). The experiment can be described thus: OT_ER_ERaERa_0480: Odyssey Thera (OT) 8-hour HEK293T Protein-Complementation Assay for Estrogen Receptor-alpha/-alpha Homodimer (AID 2283351).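 Note: rise in fluorescence from reassembled reporter fragments on ERα LBD homodimer in nucleus or whole cell.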 The essentials: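 Measures ERα LBD (aa 310-547) homodimer complementation in stably transfected HEK293T at 8 h post-dose, with fluorescence intensity quantified on a laser scanning cytometer relative to DMSO controls.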
Sequence of Estrogen receptor (Homo sapiens) (P03372 whole entry, looked up, the tested form may be a part): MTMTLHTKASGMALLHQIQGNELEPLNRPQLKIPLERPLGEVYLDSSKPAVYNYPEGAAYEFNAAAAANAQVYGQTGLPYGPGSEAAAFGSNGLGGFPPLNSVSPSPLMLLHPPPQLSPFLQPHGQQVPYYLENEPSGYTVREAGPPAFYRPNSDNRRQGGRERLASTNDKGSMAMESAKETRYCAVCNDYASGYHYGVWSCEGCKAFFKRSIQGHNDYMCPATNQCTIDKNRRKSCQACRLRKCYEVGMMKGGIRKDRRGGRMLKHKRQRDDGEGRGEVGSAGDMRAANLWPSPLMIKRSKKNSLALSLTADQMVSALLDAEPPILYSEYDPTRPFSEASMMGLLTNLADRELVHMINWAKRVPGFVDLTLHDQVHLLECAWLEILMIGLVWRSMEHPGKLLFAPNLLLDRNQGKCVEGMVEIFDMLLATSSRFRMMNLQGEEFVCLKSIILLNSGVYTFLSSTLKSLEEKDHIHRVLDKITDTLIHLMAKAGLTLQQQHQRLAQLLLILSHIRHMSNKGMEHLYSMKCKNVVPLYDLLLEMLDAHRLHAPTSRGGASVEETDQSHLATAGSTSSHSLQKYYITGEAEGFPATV

Experiment [2] deals with T1, Estrogen receptor (Homo sapiens) + Estrogen receptor beta (Homo sapiens) (UniProt P03372+Q92731). The experiment is described as follows: OT_ER_ERaERb_0480: Odyssey Thera (OT) 8-hour HEK293T Protein-Complementation Assay for Estrogen Receptor-alpha/-beta Heterodimer (AID 2283352). An outline of the steps: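 Fluorescence increase from reconstituted reporter fragments, quantified by laser scanning cytometer, reflects ER-alpha/ER-beta heterodimer formation in human HEK293T cells. Exposure 8 h; positive-direction fitting against DMSO vehicle.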
T1 sequence (P03372 whole entry, looked up, the tested form may be a part): as above
T1 sequence (Q92731 whole entry, looked up, the tested form may be a part): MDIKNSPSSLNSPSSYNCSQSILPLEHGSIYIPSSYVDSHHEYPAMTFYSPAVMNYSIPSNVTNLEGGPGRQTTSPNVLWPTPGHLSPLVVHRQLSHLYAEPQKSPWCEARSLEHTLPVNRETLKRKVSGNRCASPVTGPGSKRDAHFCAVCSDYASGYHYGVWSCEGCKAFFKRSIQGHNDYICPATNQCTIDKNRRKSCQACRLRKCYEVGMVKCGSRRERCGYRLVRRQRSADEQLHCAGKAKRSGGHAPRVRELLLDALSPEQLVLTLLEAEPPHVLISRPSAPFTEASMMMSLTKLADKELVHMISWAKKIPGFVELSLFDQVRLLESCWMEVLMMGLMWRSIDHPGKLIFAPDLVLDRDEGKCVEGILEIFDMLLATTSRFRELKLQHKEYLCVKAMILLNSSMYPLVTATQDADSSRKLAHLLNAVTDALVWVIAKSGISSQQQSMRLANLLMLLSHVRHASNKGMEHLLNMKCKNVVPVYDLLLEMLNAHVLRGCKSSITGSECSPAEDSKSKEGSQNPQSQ

Experiment [3] deals with Androgen Receptor/SRC-1 Co-activator, AR (gene 367) (UniProt P10275). The experiment is described as follows: OT_AR_ARSRC1_0960: Odyssey Thera (OT) 16-hour HEK293T Protein-Complementation Assay for Androgen Receptor/SRC-1 Co-activator (AID 2283353).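 Note: actives raise the signal above DMSO so potency reflects increased AR and SRC-1 complex.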 The essentials: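 Sixteen-hour cell assay: Venus halves fused to AR and SRC-1 in HEK293T report binding. Images at 488/635 nm give an N/C ratio in the 488 nm channel over ≥400 cells, analysed as signal increase over DMSO.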
Sequence of Androgen Receptor/SRC-1 Co-activator, AR (gene 367) (P10275 whole entry, looked up, the tested form may be a part): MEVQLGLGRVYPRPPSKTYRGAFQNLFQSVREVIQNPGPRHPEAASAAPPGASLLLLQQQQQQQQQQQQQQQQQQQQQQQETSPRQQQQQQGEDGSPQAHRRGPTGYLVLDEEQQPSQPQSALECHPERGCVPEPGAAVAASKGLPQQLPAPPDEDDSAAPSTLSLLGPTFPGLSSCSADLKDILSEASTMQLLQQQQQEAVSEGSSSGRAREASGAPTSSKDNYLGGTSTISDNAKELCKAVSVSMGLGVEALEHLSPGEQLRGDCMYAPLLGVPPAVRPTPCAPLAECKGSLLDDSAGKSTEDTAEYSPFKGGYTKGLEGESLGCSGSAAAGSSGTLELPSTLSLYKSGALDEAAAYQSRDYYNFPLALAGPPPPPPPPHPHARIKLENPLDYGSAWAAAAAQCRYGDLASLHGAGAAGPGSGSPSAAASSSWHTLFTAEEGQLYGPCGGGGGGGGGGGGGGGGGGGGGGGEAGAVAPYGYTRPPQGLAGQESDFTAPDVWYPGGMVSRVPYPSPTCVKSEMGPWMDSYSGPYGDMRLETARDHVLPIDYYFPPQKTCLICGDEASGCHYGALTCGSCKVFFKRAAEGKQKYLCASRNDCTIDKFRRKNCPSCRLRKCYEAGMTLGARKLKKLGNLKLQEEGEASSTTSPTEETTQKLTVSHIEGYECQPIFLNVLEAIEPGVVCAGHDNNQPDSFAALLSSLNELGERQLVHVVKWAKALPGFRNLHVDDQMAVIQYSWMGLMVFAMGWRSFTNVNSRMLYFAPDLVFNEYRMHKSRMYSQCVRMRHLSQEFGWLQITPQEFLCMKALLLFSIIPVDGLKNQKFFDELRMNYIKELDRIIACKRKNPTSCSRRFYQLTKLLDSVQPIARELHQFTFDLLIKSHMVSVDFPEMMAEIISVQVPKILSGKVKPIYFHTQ

The target is the same in experiment [4]. The experiment can be described thus: OT_AR_ARSRC1_0480: Odyssey Thera (OT) 8-hour HEK293T Protein-Complementation Assay for Androgen Receptor/SRC-1 Co-activator (AID 2283354).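 Note: hits raise the complementation signal above DMSO so AC50 marks enhancers.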 An outline of the steps:
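Split-Venus PCA, stable HEK293T, AR/SRC-1 fusions; 8 h exposure. Readout: 488nm N/C fluorescence ratio, ≥400 cells/image; fitted upward vs DMSO baseline.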

Experiment [5] deals with T1, Estrogen receptor (Homo sapiens) + Estrogen receptor beta (Homo sapiens). The experiment can be described thus: OT_ER_ERaERb_1440: Odyssey Thera (OT) 24-hour HEK293T Protein-Complementation Assay for Estrogen Receptor-alpha/-beta Homodimer (AID 2283356).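 Note: heteromer of ER alpha and ER beta binding domains; hits raise reporter fluorescence and both agonists and antagonists give an increase.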 The essentials:
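Fragment complementation between ER alpha (310-547) and ER beta (263-489) ligand-binding domains in HEK293T cells; signal read 24 h post-dosing by laser scanning cytometer. Gain of fluorescence relative to DMSO fitted.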

For experiment [6], the target named is Estrogen receptor beta (Homo sapiens) (UniProt Q92731). The experiment is described as follows: OT_ER_ERbERb_0480: Odyssey Thera (OT) 8-hour HEK293T Protein-Complementation Assay for Estrogen Receptor-beta/-beta Homodimer (AID 2283357).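 Note: active means signal gain over DMSO baseline.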 An outline of the steps: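 Homodimerization of ER-beta LBD measured by protein-fragment complementation in HEK293T; 8 h dosing; fixed, Draq5 counterstain; fluorescence intensity gain over DMSO baseline, positive fitting direction; laser scanning cytometry.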
Sequence of Estrogen receptor beta (Homo sapiens) (Q92731 whole entry, looked up, the tested form may be a part): as the sequence (Q92731 whole entry, looked up, the tested form may be a part) above

The target of experiment [7] is Estrogen receptor (Homo sapiens) (UniProt P03372). The experiment is described as follows: NVS_NR_hER: NovaScreen (NVS) Nuclear Receptor Binding Assay for human Estrogen Receptor (ER) (AID 2283348). An outline of the steps:
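MCF7-derived receptor extract, radiolabelled ligand, competitive displacement. Read: scintillation counts at 18 h. DMSO = negative control/baseline. Primary 25 uM duplicate; follow-up concentration–response.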

The next experiment addresses PGR (gene 5241) (UniProt P06401). The experiment is described as follows: NVS_NR_hPR: NovaScreen (NVS) Nuclear Receptor Binding Assay for human Progestron Receptor (PR) (AID 2283360).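 Note: active means loss of bound radioligand signal versus DMSO baseline.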 An outline of the steps:
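T47D-derived receptor preparation, cell-free, with tritiated or iodinated radioligand displacement measured by scintillation 18 h post-dosing. Single 25 uM duplicate screen, then concentration series; signal loss relative to DMSO.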

The target of experiment [8] is guinea pig Sigma Receptor, Non-selective Binding, SIGMAR1 (gene 100135589) (UniProt Q60492). The experiment is described as follows: NVS_OR_gSIGMA_NonSelective: NovaScreen (NVS) Nuclear Receptor Binding Assay for guinea pig Sigma Receptor, Non-selective Binding (AID 2283367). An outline of the steps:
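Membranes from guinea pig brain incubated with radioligand and test chemical for 1 h, then filtered and scintillation-counted. Duplicate primary testing at 25 uM, with concentration-series follow-up for actives.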

Experiment [9] has as its target Bile acid receptor (Homo sapiens) (UniProt Q96RI1). The experiment is described as follows: NVS_NR_hFXR_Antagonist: NovaScreen (NVS) Nuclear Receptor Binding Assay for human Farnesoid X Receptor Antagonism (FXR) (AID 2283350). The essentials:
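Antagonist-format time-resolved FRET binding assay with extracted human receptor protein, read 1 hour after compound addition. Compounds first screened at 25 uM in duplicate, then actives tested in concentration series, with loss of signal relative to DMSO.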

The target in experiment [10] is Retinoic acid receptor alpha (Homo sapiens) (UniProt P10276). The experiment is described as follows: NVS_NR_hRAR_Antagonist: NovaScreen (NVS) Nuclear Receptor Binding Assay for human Retinoic Acid Alpha Receptor Antagonism (RAR) (AID 2283358). The essentials: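 Read-out: time-resolved FRET binding signal, 2 h post-dose, cell-free extracted protein. Antagonism scored as signal loss versus DMSO negative control. Primary single-concentration screen at 25 uM in duplicate; concentration series for actives.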

Experiment [11] deals with human Thyroid Receptor Alpha (TRa), THRA (gene 7067) (UniProt P10827). The experiment is described as follows: NVS_NR_hTRa_Antagonist: NovaScreen (NVS) Nuclear Receptor Binding Assay for human Thyroid Receptor Alpha Antagonism (TRa) (AID 2283362).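 Note: activity is loss of signal relative to DMSO baseline.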 An outline of the steps: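 Actives from a duplicate 25 uM single-point screen were retested in concentration series. The cell-free antagonist-format binding assay was read by AlphaLISA chemiluminescence at 1 h, scored as signal loss relative to DMSO.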
Sequence of human Thyroid Receptor Alpha (TRa), THRA (gene 7067) (P10827 whole entry, looked up): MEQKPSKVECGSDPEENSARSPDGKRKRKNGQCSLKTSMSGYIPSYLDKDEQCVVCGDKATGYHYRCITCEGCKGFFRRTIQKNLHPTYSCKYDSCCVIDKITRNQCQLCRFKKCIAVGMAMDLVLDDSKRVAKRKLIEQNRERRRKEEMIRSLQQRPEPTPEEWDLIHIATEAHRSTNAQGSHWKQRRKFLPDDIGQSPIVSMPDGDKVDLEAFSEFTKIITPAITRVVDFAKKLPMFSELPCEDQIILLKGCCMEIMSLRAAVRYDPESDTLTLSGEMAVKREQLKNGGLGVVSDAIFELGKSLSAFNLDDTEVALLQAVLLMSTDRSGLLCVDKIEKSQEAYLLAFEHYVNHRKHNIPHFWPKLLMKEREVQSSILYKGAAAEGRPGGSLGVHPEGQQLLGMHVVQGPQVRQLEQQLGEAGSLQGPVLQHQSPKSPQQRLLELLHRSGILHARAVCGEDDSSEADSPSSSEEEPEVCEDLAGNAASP

Experiment [12] has as its target Glucocorticoid receptor (Homo sapiens) (UniProt P04150). The experiment can be described thus: NVS_NR_hGR: NovaScreen (NVS) Nuclear Receptor Binding Assay for human Glucocorticoid Receptor (GR) (AID 2283363).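 For AC50: activity is loss of specific radioligand binding signal relative to DMSO.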 An outline of the steps:
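Filter scintillation readout of tritiated/iodinated radioligand displaced by test chemical; cell-free extracted protein; 16 h. DMSO = negative control/baseline. Duplicate single-point 25 uM screen, then concentration-response on actives.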

Experiment [13] has as its target human Adenosine Transporter (Adot), SLC29A1 (gene 2030) (UniProt Q99808). The experiment is described as follows: NVS_TR_hAdoT: NovaScreen (NVS) Transporter Assay for human Adenosine Transporter (Adot) (AID 2283368). The essentials:
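Binding displacement on U937 extracted protein, read 1 h post-dose by filtration and scintillation counting. Primary duplicate test at 25 uM, then singleton concentration series with 50 uM top; DMSO baseline.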

Experiment [14] addresses Retinoic acid receptor alpha (Homo sapiens) (UniProt P10276). The experiment is described as follows: NVS_NR_hRARa_Agonist: NovaScreen (NVS) Nuclear Receptor Binding Assay for human Retinoic Acid Alpha Receptor Agonism (RAR) (AID 2283361). The essentials: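 TR-FRET signal, 2 h post-dosing; cell-free extracted protein; DMSO = baseline, positive fitting direction; 25 uM single-point duplicate, then concentration series for actives.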

The target in experiment [15] is Bile acid receptor (Homo sapiens) (UniProt Q96RI1). The experiment is described as follows: NVS_NR_hFXR_Agonist: NovaScreen (NVS) Nuclear Receptor Binding Assay for human Farnesoid X Receptor Agonism (FXR) (AID 2283347). An outline of the steps: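 Agonist-mode FXR assay read by time-resolved FRET 1 h after compound addition, using isolated human receptor protein without cells. Duplicate 25 uM single-point primary screen, concentration series for confirmed actives; DMSO as baseline.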
Sequence of Bile acid receptor (Homo sapiens) (Q96RI1 whole entry, looked up): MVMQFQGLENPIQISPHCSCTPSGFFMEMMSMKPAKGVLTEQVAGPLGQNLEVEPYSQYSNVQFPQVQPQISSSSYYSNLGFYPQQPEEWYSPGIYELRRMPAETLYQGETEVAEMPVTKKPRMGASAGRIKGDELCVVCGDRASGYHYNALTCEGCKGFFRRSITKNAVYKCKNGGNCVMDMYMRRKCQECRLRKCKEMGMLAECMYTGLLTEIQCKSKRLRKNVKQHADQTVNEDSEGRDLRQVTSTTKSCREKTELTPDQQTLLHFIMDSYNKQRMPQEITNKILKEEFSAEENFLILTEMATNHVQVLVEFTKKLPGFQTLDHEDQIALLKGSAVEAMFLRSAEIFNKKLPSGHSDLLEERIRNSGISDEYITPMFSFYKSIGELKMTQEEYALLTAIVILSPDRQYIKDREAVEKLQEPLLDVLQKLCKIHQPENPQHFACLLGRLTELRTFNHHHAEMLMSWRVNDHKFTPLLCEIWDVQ

Experiment [16] has as its target rat Mineralocorticoid Receptor (MR), Nr3c2 (gene 25672) (UniProt P22199). The experiment is described as follows: NVS_NR_rMR: NovaScreen (NVS) Nuclear Receptor Binding Assay for rat Mineralocorticoid Receptor (MR) (AID 2283355). An outline of the steps: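 Radioligand displacement, scintillation readout; tissue source adrenalectomized rat brain supernatant. Read 24 h post-dose. Screened in duplicate at 25 uM, DMSO negative control, controls on every plate; actives re-run in concentration series.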

Experiment [17] has as its target rat Androgen Receptor (AR), Ar (gene 24208) (UniProt P15207). The experiment is described as follows: NVS_NR_rAR: NovaScreen (NVS) Nuclear Receptor Binding Assay for rat Androgen Receptor (AR) (AID 2283366). An outline of the steps: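 Actives from a duplicate single-concentration (25 uM) primary run went on to concentration series. Displacement of radioligand was counted by filtration and scintillation, 18 h post-dose, using prostate extracts from testosterone-pretreated rats, with DMSO as baseline.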

Sequence of Glucocorticoid receptor (Homo sapiens) (P04150 whole entry, looked up): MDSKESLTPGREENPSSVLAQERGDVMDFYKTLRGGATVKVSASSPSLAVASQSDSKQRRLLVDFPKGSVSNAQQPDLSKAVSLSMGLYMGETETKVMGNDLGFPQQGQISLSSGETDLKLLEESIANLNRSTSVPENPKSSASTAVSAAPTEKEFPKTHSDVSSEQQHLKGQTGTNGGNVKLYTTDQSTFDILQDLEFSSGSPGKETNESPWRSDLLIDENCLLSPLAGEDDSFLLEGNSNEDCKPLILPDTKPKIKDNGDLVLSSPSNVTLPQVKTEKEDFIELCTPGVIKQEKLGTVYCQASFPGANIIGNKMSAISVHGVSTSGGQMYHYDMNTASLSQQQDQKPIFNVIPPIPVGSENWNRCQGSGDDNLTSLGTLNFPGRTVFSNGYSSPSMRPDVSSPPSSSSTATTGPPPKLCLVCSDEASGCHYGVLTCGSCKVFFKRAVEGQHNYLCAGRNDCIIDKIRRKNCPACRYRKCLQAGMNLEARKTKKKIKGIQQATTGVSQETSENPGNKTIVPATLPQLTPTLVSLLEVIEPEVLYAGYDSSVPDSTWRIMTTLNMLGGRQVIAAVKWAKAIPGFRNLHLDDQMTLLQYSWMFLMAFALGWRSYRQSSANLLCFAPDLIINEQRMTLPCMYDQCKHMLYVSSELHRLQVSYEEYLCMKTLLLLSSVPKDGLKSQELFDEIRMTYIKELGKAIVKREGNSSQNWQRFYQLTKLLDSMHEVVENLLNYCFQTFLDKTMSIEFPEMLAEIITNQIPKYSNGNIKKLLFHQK

As to `CCOC1Oc2ccc(OS(C)(=O)=O)cc2C1(C)C` (centres undefined), the call in experiment [1], in [2], in experiment [3], in [4], in [5] and in [6] was inactive.

Take `COP(=S)(OC)Oc1ccc(SC)c(C)c1`: the outcome (in experiment [7]; in experiment [1]; in experiment [2]; in experiment [5]; in [6]; with PGR (gene 5241)) was inactive. In addition, the half-maximal activity concentration (AC50) in experiment [8] was 11.2 µM (active).

Regarding `CCCN(CCOc1c(Cl)cc(Cl)cc1Cl)C(=O)n1ccnc1`, the compound was classed as inactive (in experiment [9]; in experiment [6]; in experiment [10]; with PGR (gene 5241); in experiment [12]). In addition, the concentration at half-maximal activity (AC50) in experiment [11] is 6.39 µM (active); in experiment [8], 8.36 µM (active); in experiment [13], 8.65 µM (active).

As to `N#Cc1c(Cl)c(Cl)c(Cl)c(C#N)c1Cl`, the result (in [9]; in experiment [1]; in [5]; in experiment [6]; with PGR (gene 5241)) was inactive. Besides, the half-maximal activity concentration (AC50) in experiment [14] is 36.9 µM (active); in [11], 40.5 µM (active); in experiment [12] it was 0.177 µM (active).

In the case of `COP(=O)(OC)OC=C(Cl)Cl`, the compound was classed as inactive (in experiment [7]; in experiment [1]; in [2]; in experiment [5]; in [6]; with PGR (gene 5241)). In addition, in experiment [11], the result was inactive.

For the compound `CCN(CC)C(=O)SCc1ccc(Cl)cc1`, the call in experiment [9] and in experiment [1] was inactive.

In the case of `OCCOc1ccccc1`, the result in experiment [15], in experiment [1], in [5] and in experiment [6] was inactive.

Take `COC(=O)c1ccccc1S(=O)(=O)NC(=O)N(C)c1nc(C)nc(OC)n1`: the outcome in experiment [15], in experiment [7], in experiment [16] and in [10] was inactive.

For the compound `CC1(c2ccc(Oc3ccccc3)cc2)OC(=O)N(Nc2ccccc2)C1=O` (centres undefined), the half-maximal activity concentration (AC50) in [9] is 10 µM (active). Also, the call in experiment [1], in [2], in experiment [5], in [6] and in [10] was inactive.

On to `CCOc1nc(NC)nc(NC(=O)NS(=O)(=O)c2ccccc2C(=O)OC)n1`, for which the result (in experiment [7]; in experiment [9]; with PGR (gene 5241); in experiment [11]; in experiment [12]; in [17]) was inactive.

With `O=[N+]([O-])/N=C1\NCCN1Cc1ccc(Cl)nc1`, the result in experiment [7], in [9], in [1], in [2], in experiment [3] and in experiment [5] was inactive. In addition, the outcome in [6], in experiment [10], in experiment [11], in [12] and in [17] was inactive.
